# Screening data deposited in PubChem BioAssay by National Center for Advancing Translational Sciences (NCATS).
# RORg inh: blocks mouse ROR gamma transcriptional activity; P51450; Drosophila S2 Gal4-RORgamma UAS-luciferase reporter, 20 h; Potency, µM (highest dose often 53.6 µM), for inactives: at the top dose activity change, negative = inhibition, hits mostly inhibitors; actives 5.4% (n = 310,000); AID 2551; note: nearly all actives have a fitted effect of over 60% in size
#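 In this cell-based reporter format, copper sulfate (700 uM final) drives Gal4–ROR gamma fusion expression from a metallothionein promoter in Drosophila Schneider cells; compounds preincubated 1 hr, reporter read after 20 hr at ambient temperature.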
# TDP1 cell noCPT: qHTS for Inhibitors of human tyrosyl-DNA phosphodiesterase 1 (TDP1): qHTS in cells in absence of CPT. DT40 Tdp1-/- hTDP1 cells, no CPT, ATP luminescence, 48 h. Potency, µM (doses to about 46.2 µM), without a hit: top-dose activity change, negative = growth inhibition, most hits filed as inhibitors. actives 15% (n = 420,000). AID 686978, 2013; note: nearly all actives have a fitted effect of over 55% in size
#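 Seeded 400 DT40-hTDP1 cells/well (vehicle DMSO, no 20 nM CPT); pinned compounds; ≥48 hr at 37 °C; CellTiter-Glo luminescence as viability measure.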
# TDP1 cell CPT: growth inhibition of DT40 Tdp1-/-;hTDP1 cells with camptothecin (screen for TDP1 inhibitors) | chicken DT40 Tdp1-/-;hTDP1 cells + 20 nM CPT, ATP luminescence, 48 h | actives 12% (n = 420,000) | Potency, µM (series often up to 46.2 µM), without a hit: top-dose activity change, negative = growth inhibition, actives largely listed as inhibitors; note: nearly all actives have a fitted effect of over 55% in size
#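 Cell growth measured by CellTiter-Glo luminescence after a minimum 48 h, 37 C compound exposure with 20 nM CPT in Tdp1-knockout DT40 cells stably expressing hTDP1, seeded 400/well; qHTS titration format.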
# VP16 counter: inhibits Gal4-VP16 luciferase reporter, ROR gamma counter-screen; Drosophila S2 Gal4-VP16 UAS-luciferase, luminescence, 20 h; Potency, µM (top dose mostly 53.6 µM), for the others: top-dose activity, negative = inhibition, hits mostly inhibitors; actives 3.5% (n = 310,000); AID 2546;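 note: Gal4-VP16 expression switched on by copper sulfate through the metallothionein promoter; nearly all actives have a fitted effect of over 50% in size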
# TDP1 block: inhibitors of human tyrosyl-DNA phosphodiesterase TDP1; Q9NUW8; recombinant TDP1, AlphaScreen DNA substrate cleavage; Potency, µM (titrated, usually from 130 µM), for inactives: top-dose activity change, negative = inhibition, usual class: inhibitors; actives 0.28% (n = 350,000); AID 485290; note: nearly all actives have a fitted effect of over 40% in size
# Target sequence (Q9NUW8 whole entry, looked up): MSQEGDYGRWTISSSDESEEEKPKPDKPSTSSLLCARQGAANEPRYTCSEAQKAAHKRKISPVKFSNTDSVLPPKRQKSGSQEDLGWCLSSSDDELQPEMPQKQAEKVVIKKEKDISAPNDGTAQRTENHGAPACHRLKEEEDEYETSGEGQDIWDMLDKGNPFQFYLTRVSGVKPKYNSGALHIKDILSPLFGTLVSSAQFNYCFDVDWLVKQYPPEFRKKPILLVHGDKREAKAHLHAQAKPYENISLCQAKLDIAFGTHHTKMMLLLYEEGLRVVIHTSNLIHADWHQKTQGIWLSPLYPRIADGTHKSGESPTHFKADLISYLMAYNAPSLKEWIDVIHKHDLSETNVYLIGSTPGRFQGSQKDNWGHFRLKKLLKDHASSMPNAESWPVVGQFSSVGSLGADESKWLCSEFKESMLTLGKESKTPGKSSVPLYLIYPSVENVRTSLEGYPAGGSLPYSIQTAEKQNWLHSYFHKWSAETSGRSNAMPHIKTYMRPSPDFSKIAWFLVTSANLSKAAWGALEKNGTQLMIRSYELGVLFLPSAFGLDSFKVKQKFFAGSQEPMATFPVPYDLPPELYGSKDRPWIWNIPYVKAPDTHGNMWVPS
#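 Tdp1 1 nM final; 15 min RT w/ cpd; substrate 15 nM, 5 min; beads 10 ug/ml, 10 min; AlphaScreen read. Neg ctrl: no enzyme.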
# The depositor's hits bear a star; u = inconclusive; x = no result given; [ ] = remark or other dose. Sampled rows, rich in hits. Any-hit rate of the full collection: about 19%. Calls come from the whole dose curve; as a rule, active = well fitted curve in the direction sought with a large enough effect; inconclusive = small, poorly fitted or top-dose-only effect, or another doubt; inactive = no such curve, though single readings can be large; an effect the other way counts as inactive or inconclusive. % is set by controls: 0 for no effect and ±100 for the full control effect; potency is the fitted concentration of half-maximal effect.
SMILES,RORg inh,TDP1 cell noCPT,TDP1 cell CPT,VP16 counter,TDP1 block
Cc1cccc(C(=O)N[C@H](C(=O)Nc2ccc(C)c(S(=O)(=O)N(C)C)c2)C(C)C)c1,-1%,15µM*,u,-8%,8%
CCC(C)n1c(SCc2c(F)cccc2Cl)nc2ccsc2c1=O (centres undefined),x,5.8µM*,4.1µM*,x,1%
Cc1occc1C(=O)N1CCN(c2ccc(Cl)c(Cl)c2)CC1,10%,16µM*,u,5%[0.365 µM],3%
CNC(=O)c1ccc(NC(=O)Nc2ccccc2)cc1,11%,u,-1%,18%,x
COc1ccccc1-c1cc(C(=O)N2CCN(c3ccccc3OC)CC2)no1,8%,u,18µM*,-8%,3%
COc1ccc(Oc2nc3c(c(=O)n(C)c(=O)n3C)n2Cc2ccc(Cl)cc2Cl)cc1,x,21µM*,u,x,0%
CCC(Sc1ncnc2sc3c(c12)CCCC3)C(=O)OCC(C)C (centres undefined),x,u,26µM*,x,x
CN(CCC#N)C(=O)COC(=O)c1nn(-c2ccccc2)c(=O)c2ccccc12,19%,4%,-1%,11%,5%
CSCC[C@@H]1NC(=O)[C@@H](NC(=O)[C@H](CCCNC(=N)N)NC(=O)[C@H](CC(C)C)NC(=O)[C@H](CCSC)NC(=O)[C@H](CC(=O)O)NC(=O)[C@H](Cc2ccccc2)NC(=O)[C@@H](N)CC(=O)O)CSSC[C@@H](C(=O)N[C@@H](Cc2c[nH]c3ccccc23)C(=O)N[C@@H](CCC(N)=O)C(=O)N[C@@H](Cc2ccc(O)cc2)C(=O)O)NC(=O)[C@@H]2CCCN2C(=O)[C@H](CCCNC(=N)N)NC(=O)[C@H](Cc2ccccc2)NC(=O)[C@H](C(C)C)NC(=O)[C@H](CCCNC(=N)N)NC(=O)CNC(=O)[C@H](CC(C)C)NC1=O,21%,x,x,-5%,11%
CC1=C(C(=O)N(C)C)CC(CC(=O)NC(c2ccccc2)c2ccccc2)C(=O)N1Cc1ccc(C(C)(C)C)cc1 (centres undefined),x,23µM*,u,x,x
CCn1c(=S)[nH]c2scc(-c3cccs3)c2c1=O,0.71µM*,u,u,3.2µM*,7%
CC1CN(S(=O)(=O)c2ccc(C(=O)N3c4ccccc4CC3C)cc2)CC(C)O1 (centres undefined),x,-15%,u,x,-1%
CNC(=O)c1c(NC(=O)C2=COCCO2)sc2c1CCCC2,33%,u,-26%,1%,7%
COc1ccc(OCc2nc(-c3ccc(-n4cccc4)cc3)no2)cc1,x,-27%,-17%,x,7%
O=C(COC(=O)CCN1C(=O)C2CC=CCC2C1=O)NCCc1ccc(F)cc1 (centres undefined),x,-3%,-1%,x,1%
O=C(NCC1CCCO1)c1sc2cc(Cl)ccc2c1Cl (centres undefined),u,-18%,24%,5%,3%
CC1CCCCC1NC(=O)C(=O)NCC1CCCO1 (centres undefined),u,-7%,-7%,20%,-3%
COc1cccc(/C=N\NC(=O)c2ccc(Cn3cc(Br)c([N+](=O)[O-])n3)o2)c1O,3%,3.3µM*,u,0.28µM*,0%
C[C@]12CCC(O)CC1=CCC1C2CC[C@]2(C)/C(=N\NC(N)=S)CCC12 (some centres undefined),13µM*,-21%,-13%,-12%,x
CC(O)CN1C(=O)C(CC(=O)Nc2ccc(Cl)cc2)SC1=Nc1ccccc1 (centres undefined),15%,26µM*,u,0%,-2%
COc1ccc(NC(=O)CN(C)S(=O)(=O)c2ccc3nc(C)sc3c2)cc1Cl,x,8.2µM*,23µM*,x,0%
COc1cc(-c2cc(OC)c(O)c(OC)c2)cc(OC)c1O,x,9.2µM*,16µM*,x,x
C[C@H]1CCC[C@]2(C)C[C@H]3OC(=O)C(CN4CCCCCC4)[C@H]3C=C12 (some centres undefined),u,u,u,-23%,x
COc1ccc(CNC(=O)C2CC(c3cc(C(F)(F)F)cc(C(F)(F)F)c3)=NO2)cc1 (centres undefined),0%,4.6µM*,3.3µM*,0%,2%
Cc1ccc(CN2CCNC(=O)C2CC(=O)N(C)Cc2cnccn2)cc1 (centres undefined),-9%,7%,3%,-4%,0%
Cn1c(=O)c(C(=O)NCCO)c(O)c2ccccc21,-8%,u,u,-9%,9%
COc1ccccc1N/C(N)=N/c1nc(CSc2nc3ccccc3s2)cc(=O)[nH]1,u,x,x,-4%,0%
COc1ccccc1NC(=O)COc1ccc(Br)cc1CNCCCN1CCOCC1,-5%,u,u,2%,3%
Cc1c(C(=O)NN)sc(-c2ccccc2)c1C#N,10µM*,u,u,u,7%
CCc1cc(C(=O)NCC2Cc3cc(-c4ccccc4C(C)=O)ccc3O2)no1 (centres undefined),x,u,-10%[9.04 µM],x,x
